DT40 TDP1 CPT: DT40-hTDP1 cell growth loss with CPT; chicken DT40 Tdp1-/-;hTDP1 cells + 20 nM CPT, ATP luminescence, 48 h; 420,000 tested, 12% active; Potency, µM (highest dose often 46.2 µM), inactives show top-dose activity change, negative = growth inhibition, actives largely listed as inhibitors; AID 686979; further: nearly all actives have a fitted effect of over 55% in size
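Cell growth measured by CellTiter-Glo luminescence after a minimum 48 h, 37 C compound exposure with 20 nM CPT in Tdp1-knockout DT40 cells stably expressing hTDP1, seeded 400/well; qHTS titration format.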
ELG1 DNA repair: blocks ELG1-dependent DNA repair in HEK293T cells; 330,000 tested, 2.3% active; HEK293T ELG1-luciferase reporter, luminescence, 16 h; DNA damage induced by 5-fluorouridine; Potency, µM (highest dose often 46.1 µM), for inactives: at the top dose activity change, negative = inhibition, hits mostly inhibitors; further: nearly all actives have a fitted effect of over 55% in size
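Quantitative HTS, concentration-response format. 2,000 cells/well co-treated with 5-fluorouridine and compound, 16 hr in 5% CO2 at 37 °C; ONE-Glo luminescence read after 30 min.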
VP16 counter: counter-screen for ROR gamma inhibitors: Gal4-VP16 reporter; 310,000 tested, 3.5% active; Drosophila S2 Gal4-VP16 UAS-luciferase, luminescence, 20 h; Potency, µM (doses to about 53.6 µM), for the others: at the highest dose activity, negative = inhibition, usual class: inhibitors; AID 2546;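 further: Gal4-VP16 expression switched on by copper sulfate through the metallothionein promoter; nearly all actives have a fitted effect of over 50% in size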
RORgamma inh: ROR gamma (mouse) transcription inhibition; P51450; Drosophila S2 Gal4-RORgamma UAS-luciferase reporter, 20 h; Potency, µM (doses to about 53.6 µM), for inactives: top-dose activity change, negative = inhibition, most hits filed as inhibitors; 310,000 tested, 5.4% active; further: nearly all actives have a fitted effect of over 60% in size
Target sequence (P51450 whole entry, looked up, the tested form may be a part): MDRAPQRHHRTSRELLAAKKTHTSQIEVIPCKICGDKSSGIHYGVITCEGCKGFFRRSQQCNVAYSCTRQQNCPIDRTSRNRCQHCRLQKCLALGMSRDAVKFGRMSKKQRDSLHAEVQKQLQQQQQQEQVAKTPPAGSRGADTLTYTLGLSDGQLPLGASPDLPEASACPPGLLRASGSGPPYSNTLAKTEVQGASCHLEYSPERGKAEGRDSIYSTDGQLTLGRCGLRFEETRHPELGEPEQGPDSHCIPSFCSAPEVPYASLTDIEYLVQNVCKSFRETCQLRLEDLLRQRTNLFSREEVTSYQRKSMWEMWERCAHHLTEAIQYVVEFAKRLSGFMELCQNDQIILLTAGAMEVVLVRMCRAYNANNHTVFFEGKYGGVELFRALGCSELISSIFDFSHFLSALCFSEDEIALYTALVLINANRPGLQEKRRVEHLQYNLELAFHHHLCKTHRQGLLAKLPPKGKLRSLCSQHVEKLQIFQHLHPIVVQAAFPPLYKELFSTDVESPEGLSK
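In this cell-based reporter format, copper sulfate (700 uM final) drives Gal4–ROR gamma fusion expression from a metallothionein promoter in Drosophila Schneider cells; compounds preincubated 1 hr, reporter read after 20 hr at ambient temperature.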
TDP1 cell noCPT: qHTS for Inhibitors of human tyrosyl-DNA phosphodiesterase 1 (TDP1): qHTS in cells in absence of CPT; Potency, µM (top dose mostly 46.2 µM), for the others: top-dose activity change, negative = growth inhibition, usual class: inhibitors; 420,000 tested, 15% active; DT40 Tdp1-/- hTDP1 cells, no CPT, ATP luminescence, 48 h; AID 686978, 2013; further: nearly all actives have a fitted effect of over 55% in size
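Camptothecin absent (DMSO only). Human TDP1-complemented DT40 knockout cells, 400 cells/well, 37 °C for minimum 48 hr; ATP measured via CellTiter-Glo, 30 min dark incubation, luminescence.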
ALOX12 inh: blocks human arachidonate 12S-lipoxygenase | P18054 | purified 12hLO, xylenol orange hydroperoxide absorbance | Potency, µM (highest dose often 108 µM), inactives show at the top dose activity change, negative = inhibition, hits mostly inhibitors | 580,000 tested, 1.1% active | AID 1671190
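Purified human 12hLO at 150 nM in 25 mM Hepes, 0.01% Triton X-100, pH 7.0, preincubated 15 min at room temperature with compound. Reaction started with 40 uM arachidonic acid, 30 min at room temperature. Hydroperoxide measured by Fe-xylenol orange, 573/405 nm absorbance ratio.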
Active calls of the source: *; ? = inconclusive; . = no result shown; [ ] = another dose, or the depositor's remark. The list is not random: actives were taken first. Their share in the collection is about 15%. The call rests on the fitted dose curve; in most records, active means well fitted curve in the direction sought with a large enough effect; inconclusive means small, poorly fitted or top-dose-only effect, or another doubt; inactive means no such curve, though single readings can be large; an effect the other way counts as inactive or inconclusive. On the % scale 0 is the no-effect control and ±100 the full control effect; potency means the concentration at half of the fitted maximal effect.

SMILES | DT40 TDP1 CPT | ELG1 DNA repair | VP16 counter | RORgamma inh | TDP1 cell noCPT | ALOX12 inh
CCOC(=O)c1ccc(N2C(=O)c3[nH]nc(-c4ccc(OC)cc4)c3C2c2cccc(O)c2)cc1 (stereo not given) | 18µM* | . | . | . | 21µM* | 0%
Cc1ccc2cc(C(=O)NCCN(C(C)C)C(C)C)[nH]c2c1 | . | . | . | . | . | -30%
CCOc1ccc(OCC)c(NC(=O)C2CCN(c3nnc(-n4cccc4)s3)CC2)c1 | -17% | . | . | . | 13% | 7%
Cc1cc(C)n(-c2nc(NCCCO)c3c4c(sc3n2)CCCC4)n1 | 5.8µM* | ? | 2.8µM* | 1.6µM* | 4.1µM* | .
COc1ccc(-c2nc(CSCC(=O)N3CCc4ccccc4C3)c(C)o2)cc1OC | ? | ? | -13% | -13% | 21µM* | ?
Cc1ccc(S(=O)(=O)N2CCCC(C(=O)N(Cc3cccs3)C3CC3)C2)cc1 (stereo not given) | 13µM* | ? | 1% | ? | 13µM* | 0%[57.4 µM]
COc1ccc(C)cc1NC(=O)c1ccccc1N(C)S(=O)(=O)c1ccccc1 | ? | -23% | -13% | 3% | 21µM* | 18%
COc1cc(/C=C(\CCC(=O)O)c2nc3ccccc3s2)ccc1OCC(=O)Nc1c(Cl)cccc1Cl | 16µM* | ? | . | . | ? | 3%
COc1ccc(-c2nc(CNS(=O)(=O)c3cccc(F)c3)cs2)cc1 | -76% | . | . | . | 15µM* | -20%
Clc1cccc(N2CCN(C3CCCN(CCCc4ccccc4)C3)CC2)c1 (stereo not given) | . | . | . | . | . | 13%
CN1/C(=C\C(=O)COC(=O)c2nccnc2N)C(C)(C)c2ccccc21 | ? | -26% | . | . | ? | -2%
Cc1cc(C)c2c(=O)n(CC(=O)N3CCC(Cc4ccccc4)CC3)sc2n1 | . | 5% | 4µM* | ? | . | .
Cc1ccccc1Nc1nc(N)nc(CSCC(=O)Nc2cccc(Br)c2)n1 | ? | ? | -26% | ? | 16µM* | 16%
CN1CCN(C(=O)c2ccc3c(=O)n(Cc4ccco4)c(=S)[nH]c3c2)CC1 | -6% | -3% | -3% | -6% | -15% | -8%
CCn1c(-c2ccccc2)cc2ccccc21 | . | . | . | . | . | 34%
O=C1Nc2ccccc2C12Nc1ccccc1-c1nc3ccccc3n12 (stereo not given) | ? | 15µM* | -1% | ? | 23µM* | ?
O=C(NCCc1ccccc1)c1ccc(=O)oc1 | -15% | 17% | -2% | 1% | -14% | 0%
CCN1C(=O)[C@H]2[C@@H](c3ccc(-c4ccc(F)cc4)c(OC)c3)N3CCC[C@@]3(C(=O)OC)[C@H]2C1=O | 8.2µM* | -4% | . | . | 8.2µM* | ?
CCCn1nc(NC(=O)COC)c2cc3cccc(C)c3nc21 | ? | -4% | 3% | -12% | 16µM* | 2%
Cc1ccccc1C(=O)NNC(=S)Nc1cccc(C(F)(F)F)c1 | ? | ? | ? | ? | 23µM* | ?
COc1cc(OC)c(N(C)S(=O)(=O)c2cccc(C(=O)Nc3nccs3)c2)cc1Cl | ? | 23µM* | . | . | 18µM* | -10%
O=C(NCCCc1nc2ccccc2n1Cc1c(F)cccc1Cl)C1CCCCC1 | -15% | . | . | . | -12% | -24%
S=C(NN=C(C1CC1)C1CC1)Nc1ccccc1 | 21µM* | ? | 18µM* | 11µM* | ? | ?
COc1cc(CNC(=O)c2ccccc2-c2nc(-c3ccc(Cl)cc3)no2)cc(OC)c1OC | . | . | . | . | . | 0%
CCCOc1ccc(/C(O)=C2\C(=O)C(=O)N(c3cc(C)on3)C2c2ccc(O)c(OCC)c2)cc1 (stereo not given) | . | . | . | . | . | 0%
SMILES | DT40 TDP1 CPT | ELG1 DNA repair | VP16 counter | RORgamma inh | TDP1 cell noCPT | ALOX12 inh
O=C(COc1ccc(-c2ccccc2)cc1)N/N=C/c1ccccc1Br | -4% | 6% | -12% | -10% | ? | -2%
CNC(=O)NC(=O)C(C)Sc1nc(C2CC2)nc2ccccc12 (stereo not given) | . | . | . | . | . | -67%
CNC(=O)[C@@H]1C[C@H](Oc2ccccc2)CN1C(=O)C1(C)CCCCC1 | . | . | . | . | . | 28%
O=C(c1n[nH]c(=O)c2ccccc12)N1CCCC1c1ccc2c(c1)OCCCO2 (stereo not given) | . | . | . | . | . | -2%
CCOC(=O)c1cccc(NC(=O)CSc2nc3ccccc3c(=O)n2CC)c1 | -15% | -29% | -1% | 7% | -20% | 4%
COc1ccccc1C(=O)N1CCN(c2oc(-c3cccc(Cl)c3)nc2C#N)CC1 | . | . | . | . | . | 5%
O=Cc1ccc(Cl)cc1 | 13% | . | 5% | -5% | -8% | .
COc1ccc(NC(=O)c2cccc3c(-c4cnn(C)c4)coc23)cc1 | ? | . | . | . | 23µM* | ?
Cn1ccc2c(N(Cc3ccccc3)Cc3ccccc3)cc3c(c21)C1CCC3O1 (stereo not given) | ? | . | . | . | 18µM* | 11µM*
COc1cc(/C=N/NC(=S)Nc2cccc(S(=O)(=O)N(C)C)c2)cc(OC)c1O | -15% | 21µM* | 2.8µM* | 3.2µM* | ? | -31%
CCNC(=O)N1CCc2cc(OC)c(OC)cc2C1CNC(=O)c1ccc(C)cc1 (stereo not given) | . | . | . | . | . | -6%
Cc1sc2nc(CN3CCOCC3)nc(Sc3nnnn3C3CCCC3)c2c1C | . | . | . | . | . | -9%
O/N=C/c1cn(-c2ccccc2)nc1-c1ccc(-c2ccccc2)cc1 | . | . | . | . | . | -6%
Cc1ccc(C)c(-n2nnnc2SCC(=O)c2ccc(Cl)s2)c1 | . | . | . | . | . | 21%
COC(=O)[C@H]1CN(C(=O)NC(C)C)CCN1S(C)(=O)=O | . | . | . | . | . | -15%[176 µM]
Cc1ccc(C2=Nc3ccccc3N=C(C(Cl)Cl)C2)cc1 | 18µM* | ? | ? | 11µM* | 16µM* | -3%
Nc1ccccc1C(=O)NC(=O)Nc1ccc(Oc2ncc(Br)cn2)c(Cl)c1 | 0.0052µM* | . | . | . | 0.018µM* | -25%
O=C(c1cscn1)N1CC[C@@H]2[C@@H](CCC(=O)N2CCc2ccccn2)C1 | . | . | . | . | . | 30%
Cc1ccc(NC(=S)N/N=C2\CCCCC2C)cc1 (stereo not given) | 5.2µM* | 10% | 0% | ? | 9.2µM* | ?
Cc1ccc(-n2c(=S)[nH]c3sc4c(c3c2=O)CCC4)cc1 | -16% | 0% | 3.5µM* | 1.1µM* | -22% | ?

High-throughput results as filed in PubChem BioAssay.
